Active and inactive are the calls of the source.
Tested on: XIP peptide (Xip251-270) binding
Assay: small-molecule binders of XIP peptide, primary screen, biochemical, small-molecule microarray, fluorescence 635/667 nm, 0.1 µg/mL protein (AID 1182)
Conditions: fluorescent protein binding, 635 nm, higher = more signal, called active from +8 up or from −8 down

Composite z-score, inactive:
C=CC[C@H](O)c1ccc(O)c(F)c1 -0.51
COc1ccc([Si](C)(C)[C@@H]2[C@@H](CC(=O)N3Cc4ccccc4C[C@H]3CO)O[C@]3(C(=O)N(Cc4ccc(I)cc4)c4ccccc43)[C@H]2C)cc1 0.153
C=C(C(=O)CC[C@@H](OC(=O)c1ccccc1-c1ccccc1C(=O)O)c1ccc(CO)o1)C(C)C 0.525
CC1CC/C=C\[C@H]2OC34C=CCN(C(C)C)C(=O)[C@H]3N(C(C)CO)C(=O)[C@@H]4C2C(=O)O1 (some centres undefined) -0.275
O=C1O[C@H](c2ccccc2)[C@H](c2ccccc2)N2[C@H]1[C@@H](C(=O)O)[C@]1(C(=O)Nc3ccccc31)[C@H]2c1ccc(OCCO)cc1 1.13
COc1ccc([Si](C)(C)[C@H]2[C@H](CC(=O)N(CCO)Cc3ccccc3)O[C@@]3(C(=O)N(Cc4ccc(N5C(=O)c6cccc7cccc5c67)cc4)c4ccccc43)[C@@H]2C)cc1 1.74
CC(C)c1ccc(NN2C(C(O)C3CCCCC3)C=CC3C(=O)N(c4ccccc4)C(=O)C32)cc1 (centres undefined) 0.668
CC(C)N1C(=O)[C@@]2(Cc3ccccc31)c1ccccc1C(=O)N(Cc1ccccc1C(F)(F)F)[C@H]2c1ccc(CO)cc1 -0.0547
C=C(C(=O)CC[C@@H](OC(=O)c1ccccc1-c1ccccc1C(=O)O)c1ccc(OCCO)cc1)C(C)C -0.206
C=C(CCCC)/C(=C/C[C@@H](OC(C)=O)c1ccc(OCCO)cc1)c1cc(C(=O)OC)ccc1OC 0.952
C=CCOC(=O)[C@H]1[C@@H]2C(=O)O[C@@H](c3ccccc3)[C@@H](c3ccccc3)N2[C@@H](c2ccc(OCCOC(=O)[C@H]3C[C@H]4C(=O)NCC(=O)N4[C@H]3c3ccc(O)cc3)cc2)[C@]12C(=O)Nc1ccccc12 0.758
C=C(C(=O)CC[C@@H](OC(=O)c1ccccc1-c1ccccc1C(=O)O)c1cccc(OCCO)c1)C(C)C 0.0145
COC(=O)C(CC#Cc1ccc2c(c1)[C@]1(C(=O)N2)[C@H](C(=O)NC[C@H](O)c2ccccc2)[C@H]2C(=O)O[C@H](c3ccccc3)[C@H](c3ccccc3)N2[C@@H]1c1ccc(O)cc1)C(=O)OC 0.321
O=C1C2C=CC(C(O)C3CCCCC3)N(Nc3ccccc3F)C2C(=O)N1c1ccccc1 (centres undefined) 0.352
C=CCNC(=O)[C@@H]1[C@H]2C(=O)O[C@H](c3ccccc3)[C@H](c3ccccc3)N2[C@H](c2ccc(O)cc2)[C@@]12C(=O)N(C(=O)OCCOC)c1ccc(C#CCC(C(=O)OC)C(=O)OC)cc12 0.891
CN1C2C=C(c3ccc(CO)cc3)C(C3C(=O)N(C(N)=O)C(=O)C32)C1C1CC1 (centres undefined) -0.313
COC(=O)[C@]1(Cc2ccccc2CN=[N+]=[N-])N=C(c2ccc(OCCCO)cc2)O[C@@H]1c1ccccc1N=[N+]=[N-] 0.0771
COCCOC(=O)N1C(=O)[C@@]2(c3cc(C#CCC(C(=O)OC)C(=O)OC)ccc31)[C@H](C(=O)N1CCc3cc(OC)c(OC)cc3C1)[C@H]1C(=O)O[C@H](c3ccccc3)[C@H](c3ccccc3)N1[C@@H]2c1ccccc1OCCO 0.629
COC(=O)C(CC#Cc1ccc2c(c1)[C@]1(C(=O)N2)[C@H](c2ccccc2OCCO)N2[C@H](c3ccccc3)[C@H](c3ccccc3)OC(=O)[C@H]2[C@@H]1C(=O)N1CCN(c2ncccn2)CC1)C(=O)OC -0.0996
C=CC[C@]1(C(=O)NCCN2CCOCC2)N=C(c2ccc(OCCCO)cc2)O[C@H]1c1ccccc1 0.212
CN(C)C(=O)[C@]1(CCS(=O)(=O)c2ccccc2)N=C(c2ccc(OCCCO)cc2)O[C@@H]1c1ccccc1CN=[N+]=[N-] 0.556
C=CCC(OC(C)=O)[C@@H]1[C@@H](N(Cc2cccc3ccccc23)C(=O)c2ccc(C)cc2)c2cc(OCCCO)ccc2N1C(=O)Cc1ccc2ccccc2c1 (some centres undefined) -0.929
COCCCNC(=O)[C@@]1(Cc2ccccc2I)c2ccccc2C(=O)N(Cc2ccccc2C(F)(F)F)[C@H]1c1ccc(CO)cc1 0.739
O=C(O)C1=CC[C@H]2C(=O)N(c3ccccc3)C(=O)[C@@H]12 0.688

From PubChem BioAssay
